Out of some 310,000 compounds screened, about 2,200 (0.71%) showed an effect of 50% or more. The effect is printed as a negative number. The list comes from a sample in which strong results are over-represented; it also holds similar structures and randomly drawn compounds.
Each compound was assayed against human ether-à-go-go-related gene (hERG) potassium channel (human, UniProt Q12809) (assay: primary screen, population patch clamp on CHO cells stably expressing hERG; higher = less effect of the substance).
human ether-à-go-go-related gene (hERG) potassium channel, sequence (Q12809 whole entry, looked up): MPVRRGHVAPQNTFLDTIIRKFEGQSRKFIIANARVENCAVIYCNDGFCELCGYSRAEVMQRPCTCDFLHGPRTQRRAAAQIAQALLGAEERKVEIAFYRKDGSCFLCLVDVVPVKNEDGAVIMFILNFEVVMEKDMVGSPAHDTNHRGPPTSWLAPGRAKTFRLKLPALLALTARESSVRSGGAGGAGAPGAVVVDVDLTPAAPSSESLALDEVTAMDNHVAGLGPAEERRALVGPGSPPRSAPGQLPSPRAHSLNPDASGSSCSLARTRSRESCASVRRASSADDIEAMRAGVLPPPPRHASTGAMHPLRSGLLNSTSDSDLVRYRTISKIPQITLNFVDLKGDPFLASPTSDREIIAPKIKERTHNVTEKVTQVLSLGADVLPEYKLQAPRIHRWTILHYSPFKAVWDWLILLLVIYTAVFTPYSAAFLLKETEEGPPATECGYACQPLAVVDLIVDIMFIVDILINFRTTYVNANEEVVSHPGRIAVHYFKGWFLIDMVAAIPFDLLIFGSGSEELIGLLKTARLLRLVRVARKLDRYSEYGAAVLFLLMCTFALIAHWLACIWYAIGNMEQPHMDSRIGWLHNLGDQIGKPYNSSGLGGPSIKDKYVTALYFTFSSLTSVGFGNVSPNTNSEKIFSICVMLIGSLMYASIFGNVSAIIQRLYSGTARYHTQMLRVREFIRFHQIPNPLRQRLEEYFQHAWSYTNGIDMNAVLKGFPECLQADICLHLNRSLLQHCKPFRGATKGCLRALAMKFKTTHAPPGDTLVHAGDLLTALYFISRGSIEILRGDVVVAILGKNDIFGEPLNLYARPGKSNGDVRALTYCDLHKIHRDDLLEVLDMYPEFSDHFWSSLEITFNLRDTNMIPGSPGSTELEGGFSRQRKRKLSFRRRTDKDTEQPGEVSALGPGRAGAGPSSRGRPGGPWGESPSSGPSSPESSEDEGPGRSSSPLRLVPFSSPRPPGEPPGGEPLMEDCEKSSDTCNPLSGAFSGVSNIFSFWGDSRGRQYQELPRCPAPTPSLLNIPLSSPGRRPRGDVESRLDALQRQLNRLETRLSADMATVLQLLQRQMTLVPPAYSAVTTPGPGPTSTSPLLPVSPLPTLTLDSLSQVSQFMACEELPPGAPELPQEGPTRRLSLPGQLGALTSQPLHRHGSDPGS

SMILES | hERG current change (%, negative = inhibition) at 1uM [%]
CC(Nc1nc(N2CCNCC2)nc2ccccc12)c1ccccc1 (centres unmarked) | -31.7
CCOC(=O)C1(CCOc2ccccc2)CCN(Cc2ccccc2OC)CC1 | -37.2
COC(=O)c1sc(S(=O)(=O)NC(C)C(=O)O)c(C(=O)OC)c1C (centres unmarked) | -4.83
COc1ccc(N(CC(O)CN2CCCCC2)S(=O)(=O)c2ccc(C)cc2)cc1 (centres unmarked) | -82.9
COc1ccc(NC(=O)CN2CCN(S(=O)(=O)N3CCCCCC3)CC2)cc1 | -60.8
CC1(C)Cc2cccc(OCC(=O)N3CCN(c4ccccc4)CC3)c2O1 | -2.57
COc1cccc(C(=O)C2CCCN(Cc3cccn3-c3cccnc3)C2)c1 (centres unmarked) | -6.89
Fc1ccc(CSc2ccc3nnc(-c4cccnc4)n3n2)cc1 | -31.8
Cc1cc(OCCN2CC(C)OC(C)C2)ccc1[N+](=O)[O-].O=C(O)C(=O)O (centres unmarked) | -5.36
O=C(NCCS(=O)(=O)N1CCC2(CC1)OCCO2)c1ccc(F)cc1 | 13.2
COc1ccc(OC)c(C2C(C(N)=O)=C(C)Nc3nc(CCCO)nn32)c1 (centres unmarked) | 15.5
CCOc1cc(CO)cc(Br)c1OCC(=O)Nc1ccccc1C | 6.36
CN1CCN(c2ccc(Cl)cc2NC(=O)CC2OC(=O)c3ccccc32)CC1 (centres unmarked) | -61.2
CCCn1c(N)c(C(=O)CN(C)CC(=O)Nc2c(Cl)cccc2Cl)c(=O)[nH]c1=O | 0.55
CC(=O)c1cccc(OCC(O)CN2CC=C(c3ccccc3)CC2)c1.O=C(O)C(=O)O (centres unmarked) | -50
Cc1cccc(NC(=O)CSCc2nc3c(nnn3Cc3ccc(F)cc3)c(=O)[nH]2)c1C | 8.63
O=C(Cn1cncc1-c1ccc([N+](=O)[O-])cc1)Nc1ccccc1F | -0.387
O=C(N/C(=C\c1ccc2c(c1)OCO2)C(=O)N1CCOCC1)c1cccs1 | -18.7
Cc1ccc(C(=O)CSc2nnc(COc3ccc(C#N)cc3)n2-c2ccccc2)cc1 | 11.8

SMILES | hERG current change (%, negative = inhibition) at 1uM [%]
COc1ccc(CN2CCC(N3CC(C)OC(C)C3)CC2)c(OC)c1OC.O=C(O)C(=O)O (centres unmarked) | 2.62
CCn1c(N2CCN(Cc3ccc([N+](=O)[O-])cc3)CC2)nc2ccccc21.Cl | -81.2
O=C(Nc1ccnn1C1CCN(CCCC2CCCC2)CC1)c1ccccc1 | -60.9
O=C(CCN1CCOCC1)Nc1ccc2c(c1)CCC2 | 3.78
O=C(COc1ccccc1Cl)NC(=S)Nc1ccc(CN2CCOCC2)cc1 | 15.7
Cc1ccc(S(=O)(=O)N(CC(=O)NCc2cccnc2)C2CCCCC2)cc1 | -30.3
COCCN(C(=O)c1csnn1)C(C(=O)NC1CCCC1)c1ccccc1F (centres unmarked) | 12.6
Cc1ccc(NC(=O)C(=O)NCCN2CCN(Cc3ccc([N+](=O)[O-])cc3)CC2)cc1 | -53.3
COCCNC(=S)Nc1ccc2nc(N3CCOCC3)cc(C)c2c1 | 14.9
CC1(C)Cc2c(cnn2-c2ccccc2)C(NC(=O)c2ccoc2)C1 (centres unmarked) | -91.7
COc1ccc(CCNC(=O)c2ccc3c(=O)n(Cc4ccco4)c(=S)[nH]c3c2)cc1OC | 13.6
CC(=O)Nc1ccc(NC(=O)COc2ccc(S(=O)(=O)NC(C)c3ccccc3)cc2)cc1 (centres unmarked) | 17.5
Cc1cccc(N2CCN(C(=O)c3cc4c(=O)[nH]c5ccccc5c4n3C)CC2)c1C | 11.2
O=C(OCc1cccnc1)C1=Cc2ccccc2OC1 | -73
Cc1ccc(N2CC(C(=O)Nc3ccc(S(=O)(=O)N4CCOCC4)cc3)CC2=O)cc1Cl (centres unmarked) | 7.84
CCCCCCn1c(N2CCN(c3ccccc3)CC2)nc2c1c(=O)[nH]c(=O)n2C | -20.5
O=C(NCCS(=O)(=O)NCc1ccccn1)c1ccccc1 | 8.81
O=C(CSc1ncccn1)N1CCN(C(c2ccccc2)c2ccccc2)CC1 | 4.43
O=c1c2ccccc2nc(SCCN2CCCCC2)n1CCc1ccccc1 | -10

SMILES | hERG current change (%, negative = inhibition) at 1uM [%]
Oc1ccc2ccccc2c1Br | 12.1
Cc1ccc(CSc2nnc3ccc(-c4ccncc4)nn23)cc1 | -3.17
Cn1c(=O)n(C)c2cc(NC(=O)CSc3nnc(-c4ccccc4O)n3-c3ccccc3)ccc21 | 6.95
CCOc1cc(C)ccc1OCc1nnc(SCC(=O)c2cccc([N+](=O)[O-])c2)n1CC | -1.84
COc1ccccc1C(=O)C1CCCN(Cc2ccc(Oc3ncccn3)cc2)C1 (centres unmarked) | -0.388
OC(CNCCNc1ncccc1C(F)(F)F)COc1ccc(F)cc1 (centres unmarked) | -25.6
CCn1c(SCC(=O)Nc2ccc(C)cc2)nc2nc3c(cc2c1=O)COC(C)(C)C3 | -76.5
O=C(NCCc1ccc2c(c1)OCCO2)c1cc2ccccc2o1 | -16.6
COc1cccc(C(=O)NC2CC3CCCC(C2)N3S(=O)(=O)c2ccccc2)c1 (centres unmarked) | -8.93
CCOC(=O)N1CCN(c2c(NCCCN(C)c3ccccc3)c(=O)c2=O)CC1 | 9.53
COCCN(CC1CCCN(C2Cc3ccccc3C2)C1)C(=O)CCC(C)=O (centres unmarked) | 7.77
CCOc1ccc(N2CC(C(=O)Nc3ccc(S(=O)(=O)N4CCCC4)cc3)CC2=O)cc1 (centres unmarked) | 6.22
CCCCN(C)C(=O)C1CCN(C/C(C)=C/c2ccccc2)CC1.O=C(O)C(=O)O | -54.3
CCOc1ccc(CN2CCN(Cc3cccn3-c3cccnc3)CC2CCO)cc1 (centres unmarked) | -86.3
O=C(CCc1ccccc1)Nc1sc2c(c1C(=O)O)CCCC2 | 20.1
Nc1nonc1-n1nnc(C(=O)N/N=C/c2ccccc2Cl)c1-c1ccccc1 | 18.9
CN1CCN(C(=O)/C(=C/c2ccccc2)c2ccccc2)CC1 | -33.2
CCN(CC)S(=O)(=O)c1ccc(C(=O)Nc2c3c(nn2C(C)(C)C)CS(=O)(=O)C3)cc1 | 5.04

Source: paper PMC4336329 (PLoS ONE, 2015)
